Rows were chosen to be rich in hits. Some 27% of all compounds tested hit in one or more screens of this group.
CYP2C19 inh = blockers of cytochrome P450 2C19 activity – biochemical, luminescence, ADME assay, primary screen; P33261; AID 778, 2007; actives 21% (n = 96,000); CYP2C19 Supersomes, luciferin-H EGE luminescence, 30 min; inhibition, % at 5 µM;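 active means CYP2C19 inhibition above a set limit at 5 µM in the primary screen, cut at about 50% in these data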;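 further: plate controls were negative control wells for no effect and 2.5 mM tranylcypromine positive control for full effect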
CYP2C9 act = human CYP2C9 activators, primary screen, biochemical, luminescence. Cytochrome P450 2C9 (Homo sapiens), P11712. recombinant CYP2C9, luciferin-H conversion; active compounds read high; factor 1 = untreated enzyme, 0 = blocked. activation factor at 5 µM. actives 1.4% (n = 96,000). AID 1024, 2008;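 active means activation factor of 2 or more for CYP2C9 at a 5 µM dose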;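 further: 0 = sulfaphenazole-blocked wells and 1 = vehicle-only wells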
Target sequence (P11712 whole entry, looked up): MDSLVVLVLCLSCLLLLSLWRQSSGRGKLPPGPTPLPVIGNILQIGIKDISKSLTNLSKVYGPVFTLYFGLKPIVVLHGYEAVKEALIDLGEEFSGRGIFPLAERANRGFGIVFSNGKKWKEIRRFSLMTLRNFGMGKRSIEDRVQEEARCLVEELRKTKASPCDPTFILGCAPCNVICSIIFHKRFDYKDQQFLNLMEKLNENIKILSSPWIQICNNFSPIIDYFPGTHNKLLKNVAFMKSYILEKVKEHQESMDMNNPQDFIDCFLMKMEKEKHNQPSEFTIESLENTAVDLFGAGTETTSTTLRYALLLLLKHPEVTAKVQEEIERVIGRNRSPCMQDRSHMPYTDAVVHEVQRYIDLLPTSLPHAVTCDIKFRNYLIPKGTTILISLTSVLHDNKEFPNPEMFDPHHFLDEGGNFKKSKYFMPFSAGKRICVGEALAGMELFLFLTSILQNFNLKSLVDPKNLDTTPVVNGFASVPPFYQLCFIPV
Cav3 T inh = Cav3.2 calcium influx blockers – cell-based, Fluo-4 calcium fluorescence, FDSS, MLSMR library, primary screen; AID 449739, 2010; B-score at 10 µM; actives 4% (n = 100,000); Cav3.2-expressing cells; active compounds read low; Voltage-dependent T-type calcium channel subunit alpha-1H (Homo sapiens), O95180;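 active means single-dose well whose peak fluorescence ratio is a statistical outlier from its plate by either plate-standardised score or position-corrected B-score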
CYP2C9 inh = blockers of cytochrome P450 2C9 activity – biochemical, luminescence, ADME assay, primary screen; P11712; CYP2C9 Supersomes, luciferin-H conversion; inhibition, % at 5 µM; actives 20% (n = 96,000);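 active means blocking of liver enzyme CYP2C9 beyond about 50% at 5 µM, limit read from the data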
CYP2C19 activ = human CYP2C19 activators, primary screen, biochemical, luminescence; recombinant CYP2C19, luciferin-H EGE luminescence; active compounds read high; 0 = fully inhibited enzyme, 1 = untreated enzyme; activation factor at 5 µM; AID 1025, 2008; Cytochrome P450 2C19 (Homo sapiens), P33261; 96,000 tested, under 10 active;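 active means activation factor of at least 2 at 5 µM in the primary screen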;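 further: 0 = wells with 2.5 mM tranylcypromine and 1 = vehicle-only wells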
* hit, by the source's call; . = not tested or not shown.

SMILES | CYP2C19 inh | CYP2C9 act | Cav3 T inh | CYP2C9 inh | CYP2C19 activ
O=C(NCCCn1ccnc1)c1ccc(Br)c(S(=O)(=O)N2CCOCC2)c1 | 53* | 0.1 | 0.38 | 95* | 0.5
COC(=O)C1=C(C)N(C2CCCC2)C(=O)C1(NC(C)=O)C(F)(F)F (stereo unspecified) | -19 | 1.2 | 0.95 | -17 | 1.2
CCn1cc(C(=O)N2CCCc3ccccc32)c2cc(OC)c(OC)cc2c1=O | 56* | 0.8 | . | 21 | 0.4
O=C(O)CCCCCNS(=O)(=O)c1ccc(Cl)cc1 | -20 | 1.2 | 0.4 | -22 | 1.2
Oc1ccccc1NCC(O)Cn1ccc2ccccc21 (stereo unspecified) | 37 | 0.7 | -1.8 | 28 | 0.6
O=C(NC(=O)c1cccc(OC(F)(F)C(F)F)c1)OC1CCS(=O)(=O)C1 (stereo unspecified) | 6 | 0.9 | 0.5 | 6 | 0.9
COc1cccc(Oc2cn[nH]c2-c2ccc(OC)cc2O)c1 | 99* | 0 | -4.9* | 100* | 0
O=C(CSCc1ccccc1)N1CCN(Cc2ccc3c(c2)OCO3)CC1 | . | . | -0.018 | . | .
CCC(=O)N1CCN(c2ccc(NC(=O)c3cc4ccccc4o3)cc2Cl)CC1 | 36 | 0.5 | . | 50* | 0.6
COc1ccc(C2C(C#N)=C(N)N(c3sc4c(c3C#N)CCCC4)C3=C2C(=O)CC(C)(C)C3)cc1OC (stereo unspecified) | 62* | 0.1 | 0.92 | 86* | 0.4
CNc1nc(OCCNC(=O)Nc2ccccc2)nc(N2CCOCC2)n1 | 34 | 0.3 | -0.28 | 65* | 0.7
CCOc1ccc(NC(=O)CN2CCN(CC(=O)Nc3cc(OC)cc(OC)c3)CC2)cc1 | 48 | 0.4 | -0.6 | 59* | 0.5
COc1ccc(OC)c(N(CC(=O)N2CCC(C)CC2)S(=O)(=O)c2ccccc2)c1 | 34 | 0.5 | -0.083 | 52* | 0.7
Cc1ccc(S(=O)(=O)N(C)CC(=O)Nc2ccncc2)cc1 | 100* | 0.4 | 0.046 | 63* | 0
CCn1c(SCC(=O)c2cc(C)n(C)c2C)nnc1-c1ccccc1 | 100* | 1.5 | 0.26 | -45 | 0
CCOC(=O)CN1C(=O)COc2ccc(C(C)(C)C)cc21 | 42 | 0.9 | -0.49 | 10 | 0.6
COc1ccc(C(=O)/C=C/c2ccccc2OC)c(OC(=O)c2ccc([N+](=O)[O-])cc2)c1 | . | . | -1.7 | . | .
CCc1ccc(N2CC(C(=O)Nc3nnc(CC)s3)CC2=O)cc1 (stereo unspecified) | -18 | 0.7 | -0.019 | 26 | 1.2
CC1(C)CC2CC(C)(CN2S(=O)(=O)c2ccc(C(=O)Nc3ccc(Cl)c(S(=O)(=O)N4CCOCC4)c3)cc2)C1 (stereo unspecified) | 47 | 0.4 | . | 62* | 0.5
C=C1CCN([C@H](C(=O)NCc2ccc(Cl)c(Cl)c2)C(C)C)S(=O)(=O)c2ccccc21 | . | . | -0.87 | . | .
COC(=O)c1ccc(OCC(=O)c2ccccc2)cc1 | 75* | 0.7 | -0.064 | 30 | 0.3
O=C(Cn1ncc2c3ccccc3n(Cc3ccccc3)c2c1=O)N1CCN(c2ncccn2)CC1 | 98* | 0.2 | -1.4 | 77* | 0
Cc1ccc(S(=O)(=O)N(C)c2ccc(C(=O)N3CCC(C(N)=O)CC3)cc2)cc1 | 4 | 0.9 | 0.42 | 9 | 1
CN(C)c1cccc(C(=O)n2cc(C(=O)c3cc(F)ccc3O)cn2)c1 | 35 | 1.1 | -3.9* | -8 | 0.7
Cc1cccc(-c2nnc3n2N=C(c2ccccc2Br)CS3)c1 | 85* | 0.5 | -2.7 | 52* | 0.2
SMILES | CYP2C19 inh | CYP2C9 act | Cav3 T inh | CYP2C9 inh | CYP2C19 activ
COc1ccc(OC(=O)c2cccc([N+](=O)[O-])c2)c(C(=O)/C=C/c2cccs2)c1 | 62* | 0.3 | 0.72 | 75* | 0.4
N#Cc1cc(C(=O)c2cc(Cl)ccc2O)cn(CC2CCCO2)c1=O (stereo unspecified) | 27 | 0.9 | 0.89 | 13 | 0.7
CC(C)NC(=O)C(C)n1cccc1C(=O)c1ccccc1 (stereo unspecified) | 18 | 0.5 | -0.27 | 55* | 0.8
COc1cc(NC(=O)c2ccc(COc3ccccc3Br)o2)cc(OC)c1OC | 31 | 0.6 | -1.4 | 41 | 0.7
Cc1cc(C(F)F)n2ncc(C(=O)N3CCc4ccccc4C3)c2n1 | 84* | 1.9 | 0.56 | -91 | 0.2
Cc1nc(SCc2c(F)cccc2Cl)n[nH]1 | 4 | 1.2 | 0.2 | -22 | 1
CCn1c(SCC(=O)NCCc2ccccc2)nnc1-c1cccs1 | 32 | 0.7 | 0.13 | 32 | 0.7
CCO[C@@H]1OC(C(=O)NCc2ccccc2)=C[C@H](C2CCCCC2)[C@H]1CCCO | . | . | -2.5 | . | .
Cc1ccc2nc(SCC(=O)N3CCOCC3)[nH]c2c1 | 68* | 0.9 | 0.15 | 9 | 0.3
Cc1cccc(OCC(=O)Nc2cc(C)ccc2O)c1 | 60* | 0.8 | -2.9 | 16 | 0.4
CC(=O)NCC(=O)N(C)C(C(=O)Nc1ccc(C(C)C)cc1)c1ccccc1 (stereo unspecified) | -5 | 0.9 | 0.16 | 6 | 1
COCCn1c(SCC(=O)Nc2nc(C)c(Cl)cc2Cl)nc2ccccc21 | 96* | 0.8 | -4.1 | 22 | 0
COc1cc(S(=O)(=O)N2CCN(C)CC2)ccc1Cl | . | . | -0.029 | . | .
O=C(CCCN1CC=C(n2c(=O)[nH]c3ccccc32)CC1)c1ccc(F)cc1 | . | . | -0.88 | . | .
CCNC(=O)CSc1nnc(-c2ccccc2)n1-c1ccc(OCC)cc1 | 29 | 0.4 | 0.73 | 60* | 0.7
Cc1ccc(OCCCn2c(CO)nc3ccccc32)cc1 | 95* | 0.5 | -1.2 | 53* | 0
COc1cc(C(=O)Oc2cccc(C)c2)cc(OC)c1OC | 10 | 0.7 | -0.021 | 26 | 0.9
Clc1ccc(CSc2cc3c(nn2)-c2ccccc2CC3)cc1Cl | 25 | 0.7 | -5.3* | 31 | 0.8
Cc1ccc(S(=O)(=O)CCc2nnc(NC(=O)c3cnccn3)s2)cc1 | -13 | 0.5 | 2.7 | 51* | 1.1
COc1ccc(OC)c(S(=O)(=O)Nc2ccc(O)c(Sc3ncn[nH]3)c2)c1 | 80* | 0.6 | -0.026 | 43 | 0.2
CC(=O)Nc1cccc(OCC(=O)Nc2ccc(F)cc2)c1 | 68* | 1.3 | . | -33 | 0.3
c1ccc(-c2ncnc3cc4n(c23)CCC4)cc1 | . | . | 0.8 | . | .
